PubChem BioAssay (Tox21)
Records with an inconclusive call do not appear. Activity calls are given as the source filed them. Unless noted, calls come from the whole dose curve.

What was measured:
[1] = Nuclear factor erythroid 2-related factor 2/antioxidant responsive element (Nrf2/ARE) small molecule agonists: qHTS cell viability counter screen in human keratinocytes (AID 1919968; active = well fitted cell-killing curve with a large enough effect in the repeat runs; note: nearly all actives have a fitted effect of over 55% in size; note: potency is the fitted concentration of half-maximal effect)
Method in brief: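 Seed 1,500 KeratinoSens cells per well, then incubate 5 h at 37 C/5% CO2. Add compounds in DMSO and incubate 23 h. Add CellTiter-Fluor, wait 1 h and read fluorescence.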

[2] = Nuclear factor erythroid 2-related factor 2/antioxidant responsive element (Nrf2/ARE) small molecule agonists: luciferase reporter gene qHTS assay in human keratinocytes (AID 1919969); note: nearly all actives have a fitted effect of over 35% in size; note: potency is the fitted concentration of half-maximal effect
[3] = target: Gonadotropin-releasing hormone receptor (Homo sapiens) (UniProt P30968); assay: Human gonadotropin-releasing hormone receptor (GnRHR) small molecule agonists, calcium flux assay in GnRHR-HEK293 cells (AID 1920063); note: nearly all actives have a fitted effect of over 35% in size
Method in brief: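 Cells: HEK293 stably expressing human GnRHR. Steps: overnight (18 h) culture, 1 h calcium dye loading at 37 C, compound addition, kinetic fluorescence read at 480/540 nm. Each compound tested at 15 concentrations in triplicate.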

[4] = G protein-coupled receptor (GPCR) small molecule agonists, calcium flux assay: HEK293 wild type cell line counter screen (AID 1920065)
Method in brief: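 Counter-screen of the Tox21 10K library for non-specific calcium release: dye-loaded cells received compounds in DMSO and were monitored by kinetic fluorescence (480/540 nm, 3 min). Fifteen concentrations, run in triplicate.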

[5] = p53 small molecule agonists, cell-based qHTS assay with human liver microsomes (AID 1963577);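 note: p53 response element beta-lactamase reporter cells with liver microsomes plus NADPH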
Method in brief: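 16 h, 37 C exposure of p53RE-bla cells to compounds with human liver microsomes and NADPH (0.5 mg/mL final each); detection via LiveBLAzer mixture, 2 h dark at room temperature.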

[6] = p53 small molecule agonists, cell-based qHTS assay with rat liver microsomes (AID 1963578)
Method in brief: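 With rat liver microsomes and NADPH present (0.5 mg/mL final each), p53RE-bla cells are treated with compound for 16 h at 37 C. LiveBLAzer detection mixture is then applied for 2 h at room temperature in the dark.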

[7] = p53 small molecule agonists, cell-based qHTS assay with human liver microsomes: qHTS cell viability counter screen (AID 1963579); note: nearly all actives have a fitted effect of over 45% in size
Method in brief: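 In this multiplexed counter screen, the reporter plates were subsequently treated with CellTiter-Glo so that cell viability, reflected by luminescence, could be recorded for p53RE-bla cells dosed 16 h with compounds under microsomal activation (HLM and NADPH).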

[8] = p53 small molecule agonists, cell-based qHTS assay with rat liver microsomes: qHTS cell viability counter screen (AID 1963580); note: nearly all actives have a fitted effect of over 45% in size
Method in brief: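 Intracellular ATP, by CellTiter-Glo luminescence, defines viability. HCT-116 p53RE-bla cells, 4,000 per well, were compound-treated in the presence of rat liver microsomes and NADPH for 16 h at 37 C.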

[9] = p53 small molecule agonists, cell-based qHTS assay: qHTS cell viability counter screen (AID 1963581); note: nearly all actives have a fitted effect of over 45% in size
Method in brief: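 Cells: HCT-116 with p53 response element-driven beta-lactamase. Treatment: 16 h, 37 C, compounds in DMSO. Read: CellTiter-Glo luminescence after 30 min RT.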

[10] = p53 small molecule agonists, cell-based qHTS assay (AID 1963582; active = well fitted activation curve with a large enough effect in the signal ratio in the repeat runs, not every such curve was filed as active; the % refers to the signal ratio)
Method in brief: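 Quantitative HTS in p53RE-bla cells: after a 5 h settling period, compounds delivered in DMSO were left on cells for 16 h at 37 C, and reporter induction was measured as fluorescence following 2 h substrate loading.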

[11] = target: 5-hydroxytryptamine receptor 2A (Homo sapiens) (UniProt P28223); assay: 5-hydroxytryptamine receptor 2A (HTR2A) small molecule antagonists, cell-based qHTS assay (AID 1963586); note: nearly all actives have a fitted effect of over 45% in size
Method in brief: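 Antagonist-mode intracellular calcium assay: DOI (4 nM) added after 5 min compound pre-incubation at room temperature to dye-loaded HTR2A-CHO cells. Fluorescence followed for 3 min, sampled every second.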

[12] = target: 5-hydroxytryptamine receptor 2A (Homo sapiens) (UniProt P28223); assay: 5-hydroxytryptamine receptor 2A (HTR2A) small molecule agonists, cell-based qHTS assay (AID 1963587); note: nearly all actives have a fitted effect of over 30% in size
Method in brief: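 Kinetic calcium-flux fluorescence (2 min, 1 sec intervals) after compound addition in agonist mode. HTR2A-CHO cells were cultured 18 h, then dye-loaded 1 h at 37 C.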

[13] = target: Muscarinic acetylcholine receptor M1 (Homo sapiens) (UniProt P11229); assay: Cholinergic receptor muscarinic 1 (CHRM1) small molecule agonists, cell-based qHTS assay (AID 1963589); note: nearly all actives have a fitted effect of over 35% in size
Method in brief: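 Agonist-mode qHTS in CHO cells stably carrying human muscarinic M1. Intracellular calcium is tracked by fluorescence every second after compound transfer; each compound runs at 15 concentrations in three independent runs.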

[14] = cAMP Responsive Elements (CRE) small molecule antagonists, cell-based qHTS assay (AID 1963591; active = well fitted inhibition curve with a large enough effect in the signal ratio in the repeat runs, not every such curve was filed as active; the % refers to the signal ratio)
Method in brief: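 Antagonist mode: test compounds are co-incubated with the adenylyl cyclase activator NKH477 (0.25 uM final) on CRE-bla HEK293T cells for 3 h at 37 °C, followed by LiveBLAzer substrate loading.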

[15] = target: Beta-2 adrenergic receptor (Homo sapiens) (UniProt P07550); assay: Adrenergic beta2 receptor (ADRB2) small molecule antagonists, cell-based qHTS assay (AID 1963592); note: series mostly up to about 92 µM; nearly all actives have a fitted effect of over 50% in size
Method in brief: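 Cells (CHO, stable ADRB2 overexpression) incubated 18-20hr at 37C; compounds added from DMSO; agonist mix (1nM isoproterenol, 100uM IBMX, 25uM Ro-20-1724) added; 0.5hr RT; d2-cAMP and anti-cAMP-cryptate added; 1hr RT; 665/615 nm read.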

[16] = target: Beta-2 adrenergic receptor (Homo sapiens) (UniProt P07550); assay: Adrenergic beta2 receptor (ADRB2) small molecule agonists, cell-based qHTS assay (AID 1963593);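 note: CHO cells stably overexpressing human ADRB2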
Method in brief: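 CHO cells stably over-expressing ADRB2 were plated overnight at 37C, then dosed with compounds plus a stimulation mix containing 100uM IBMX and 25uM Ro-20-1724 for 0.5hr at room temperature. cAMP was measured by HTRF competition, 1hr.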

[17] = target: D(2) dopamine receptor (Homo sapiens) (UniProt P14416); assay: Dopamine D2 receptor (DRD2) small molecule agonists, cell-based qHTS assay (AID 1963594); note: nearly all actives have a fitted effect of over 35% in size; note: potency is the fitted concentration of half-maximal effect
Method in brief: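 cAMP accumulation in DRD2-HEK293 cells measured by HTRF after 1 h detection; compounds added 10 min before NKH477 (200nM […]) forskolin-analogue stimulation, 30 min at room temperature, with Ro20-1724 present at 0.1 mM final.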

[18] = target: Muscarinic acetylcholine receptor M1 (Homo sapiens) (UniProt P11229); assay: Cholinergic receptor muscarinic 1 (CHRM1) small molecule antagonists, cell-based qHTS assay (AID 1963588); note: nearly all actives have a fitted effect of over 40% in size
Method in brief: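 CHRM1-CHO calcium-flux assay, antagonist mode. Cells were seeded 18 h, dye-loaded 1 h at 37 C and given compound for 5 min at RT, then acetylcholine was added at 50nM. FDSS fluorescence was read 3 min; 15 concentrations, three runs.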

[19] = cAMP Responsive Elements (CRE) small molecule agonists, cell-based qHTS assay (AID 1963590)
Method in brief: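 Agonist mode qHTS in CRE-bla HEK 293T cells: compounds dosed from DMSO for 3 h at 37 C/5% CO2, followed by LiveBLAzer B/G FRET substrate for 2 h at room temperature.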

[20] = target: D(2) dopamine receptor (Homo sapiens) (UniProt P14416); assay: Dopamine D2 receptor (DRD2) small molecule antagonists, cell-based qHTS assay (AID 1963595; active = well fitted inhibition curve with a large enough effect in the signal ratio in the repeat runs, with a control signal flat; the % refers to the signal ratio)
Method in brief: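 HEK293 cells stably expressing DRD2 were preincubated with 0.1 mM Ro20-1724, then with compound for 10 min at room temperature. Cells were stimulated with 200 nM NKH477 plus 12 nM quinpirole for 30 min, and cAMP was read by HTRF.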
% is set by controls: 0 for no effect and ±100 for the full control effect.

Sequence of Gonadotropin-releasing hormone receptor (Homo sapiens) (P30968 whole entry, looked up): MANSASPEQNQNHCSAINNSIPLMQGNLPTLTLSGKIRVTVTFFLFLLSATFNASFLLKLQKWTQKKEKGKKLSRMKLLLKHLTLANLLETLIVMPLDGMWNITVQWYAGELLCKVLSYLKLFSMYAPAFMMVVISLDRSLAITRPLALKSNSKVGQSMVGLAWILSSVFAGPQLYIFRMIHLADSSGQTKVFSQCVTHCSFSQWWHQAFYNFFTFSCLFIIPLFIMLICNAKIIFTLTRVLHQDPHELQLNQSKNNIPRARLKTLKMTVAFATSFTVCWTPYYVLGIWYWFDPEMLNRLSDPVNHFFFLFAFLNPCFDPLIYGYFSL
Sequence of D(2) dopamine receptor (Homo sapiens) (P14416 whole entry, looked up): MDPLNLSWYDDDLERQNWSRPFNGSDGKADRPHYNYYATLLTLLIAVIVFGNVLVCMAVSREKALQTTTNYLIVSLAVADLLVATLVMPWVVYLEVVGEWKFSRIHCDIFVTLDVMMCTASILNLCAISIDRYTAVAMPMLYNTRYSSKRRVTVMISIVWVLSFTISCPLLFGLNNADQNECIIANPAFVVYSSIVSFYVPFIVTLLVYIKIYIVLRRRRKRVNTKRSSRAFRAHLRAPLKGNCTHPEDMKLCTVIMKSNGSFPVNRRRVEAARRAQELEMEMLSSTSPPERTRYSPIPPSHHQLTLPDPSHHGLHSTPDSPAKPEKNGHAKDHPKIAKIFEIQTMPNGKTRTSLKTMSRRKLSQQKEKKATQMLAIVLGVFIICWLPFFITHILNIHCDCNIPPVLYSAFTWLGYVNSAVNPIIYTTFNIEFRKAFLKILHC
Sequence of Beta-2 adrenergic receptor (Homo sapiens) (P07550 whole entry, looked up): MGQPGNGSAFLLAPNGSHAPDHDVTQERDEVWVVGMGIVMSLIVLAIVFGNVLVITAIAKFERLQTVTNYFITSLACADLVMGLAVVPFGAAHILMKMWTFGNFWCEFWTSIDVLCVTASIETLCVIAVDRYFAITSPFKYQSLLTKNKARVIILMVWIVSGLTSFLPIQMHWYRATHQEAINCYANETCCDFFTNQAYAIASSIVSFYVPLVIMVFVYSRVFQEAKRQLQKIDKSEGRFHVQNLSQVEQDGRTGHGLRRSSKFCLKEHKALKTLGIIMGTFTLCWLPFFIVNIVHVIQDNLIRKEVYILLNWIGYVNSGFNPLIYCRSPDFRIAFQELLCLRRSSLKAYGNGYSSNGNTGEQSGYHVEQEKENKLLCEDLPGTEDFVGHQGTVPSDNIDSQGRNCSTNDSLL
Sequence of 5-hydroxytryptamine receptor 2A (Homo sapiens) (P28223 whole entry, looked up): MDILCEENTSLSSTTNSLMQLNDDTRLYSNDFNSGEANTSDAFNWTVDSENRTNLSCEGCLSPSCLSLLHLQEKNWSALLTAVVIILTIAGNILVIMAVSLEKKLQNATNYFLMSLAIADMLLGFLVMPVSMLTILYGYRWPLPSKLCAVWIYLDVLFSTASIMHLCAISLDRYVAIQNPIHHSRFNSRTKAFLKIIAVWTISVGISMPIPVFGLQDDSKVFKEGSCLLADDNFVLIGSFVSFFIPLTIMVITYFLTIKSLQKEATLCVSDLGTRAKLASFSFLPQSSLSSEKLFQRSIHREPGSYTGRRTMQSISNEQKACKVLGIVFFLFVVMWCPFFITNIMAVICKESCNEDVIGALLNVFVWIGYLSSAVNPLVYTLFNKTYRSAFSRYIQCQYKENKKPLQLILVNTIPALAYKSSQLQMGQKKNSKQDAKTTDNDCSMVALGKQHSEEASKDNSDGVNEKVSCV
Sequence of Muscarinic acetylcholine receptor M1 (Homo sapiens) (P11229 whole entry, looked up): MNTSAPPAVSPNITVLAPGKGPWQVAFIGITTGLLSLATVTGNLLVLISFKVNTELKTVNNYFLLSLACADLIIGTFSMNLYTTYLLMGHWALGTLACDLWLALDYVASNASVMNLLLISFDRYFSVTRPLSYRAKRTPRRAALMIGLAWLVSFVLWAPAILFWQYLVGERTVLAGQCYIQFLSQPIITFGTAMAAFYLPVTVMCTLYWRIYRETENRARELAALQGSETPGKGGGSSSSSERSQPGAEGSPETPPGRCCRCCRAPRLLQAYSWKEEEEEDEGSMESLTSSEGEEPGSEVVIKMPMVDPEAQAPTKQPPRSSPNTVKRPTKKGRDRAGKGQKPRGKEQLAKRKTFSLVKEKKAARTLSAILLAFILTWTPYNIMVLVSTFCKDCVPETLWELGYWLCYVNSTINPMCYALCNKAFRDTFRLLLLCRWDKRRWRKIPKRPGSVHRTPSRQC

Cc1ccccc1C#N
inactive: Potency [1] | Potency [2] | Potency [3] | outcome [4] | Potency [5] | Potency [6] | Potency [7] | Potency [8] | Potency [9] | Potency [10] | Potency [11] | Potency [12] | Potency [13] | Potency [14] | Potency [15] | Potency [16] | Potency [17]

Cc1c(N)cccc1[N+](=O)[O-]
active: Potency [2] 27.8 µM
inactive: Potency [1] | Potency [3] | outcome [4] | Potency [5] | Potency [6] | Potency [7] | Potency [8] | Potency [9] | Potency [10] | Potency [12] | Potency [18] | Potency [13] | Potency [19] | Potency [14] | Potency [15] | Potency [17] | Potency [20]

CC(C)OC(=O)C(C(=O)OC(C)C)=C1SC=CS1
inactive: Potency [1] | Potency [2] | Potency [3] | outcome [4] | Potency [5] | Potency [6] | Potency [7] | Potency [8] | Potency [9] | Potency [10] | Potency [11] | Potency [12] | Potency [18] | Potency [13] | Potency [19] | Potency [15] | Potency [16] | Potency [17] | Potency [20]

CCN(CC)CCNC(=O)COc1ccc(Cl)cc1
inactive: Potency [1] | Potency [2] | Potency [3] | outcome [4] | Potency [5] | Potency [6] | Potency [7] | Potency [8] | Potency [9] | Potency [10] | Potency [12] | Potency [18] | Potency [13] | Potency [19] | Potency [15] | Potency [16] | Potency [17] | Potency [20]

CSSc1ccoc1C
inactive: Potency [1] | Potency [2] | Potency [3] | outcome [4] | Potency [5] | Potency [6] | Potency [7] | Potency [8] | Potency [9] | Potency [10] | Potency [11] | Potency [12] | Potency [18] | Potency [13] | Potency [19] | Potency [14] | Potency [15] | Potency [17] | Potency [20]

CC[N+](CC)(CC)Cc1ccccc1
inactive: Potency [1] | Potency [2] | Potency [3] | outcome [4] | Potency [5] | Potency [6] | Potency [7] | Potency [8] | Potency [9] | Potency [10] | Potency [12] | Potency [18] | Potency [13] | Potency [19] | Potency [14] | Potency [15] | Potency [17] | Potency [20]

Cc1ncc(CO)c(C=O)c1O
inactive: Potency [1] | Potency [2] | Potency [3] | outcome [4] | Potency [5] | Potency [6] | Potency [7] | Potency [8] | Potency [9] | Potency [10] | Potency [11] | Potency [12] | Potency [18] | Potency [13] | Potency [19] | Potency [15] | Potency [17]

CCOC(CN1CCN(CC(C)C(=O)c2ccccc2)CC1)c1ccccc1 (stereo not given)
inactive: activity change, negative = cytotoxicity [1] -17.1% [at 19 µM] | activity, positive = activation [2] 6.71% [at 19 µM] | activity change [3] -0.217% [at 11.8 µM, active compounds read high] | activation [4] 1.41% [at 11.8 µM] | activation [5] -8.35% [at 13.5 µM] | activation [6] 1.1% [at 13.6 µM] | activity change, negative = cytotoxicity [7] 24.1% [at 13.5 µM] | activity change, negative = cytotoxicity [8] 0.0683% [at 13.5 µM] | activity change, negative = cytotoxicity [9] 9.5% [at 13.5 µM] | activation [10] -3.89% [at 13.5 µM] | activation [12] -20.7% [at 15.9 µM] | activity, negative = inhibition [18] -8.62% [at 12.6 µM] | activation [13] -0.405% [at 15.8 µM] | activation [19] -1.09% [at 19 µM] | activity change, negative = inhibition [14] 10.1% [at 18.9 µM] | activity change, negative = inhibition [15] 4.02% [at 19 µM] | Potency [16] | activation [17] -24.3% [at 19 µM] | activity change, negative = inhibition [20] 9.08% [at 18.9 µM]

Cc1cc(CC(=O)O)c(C)n1-c1ccc(Cl)cc1
inactive: Potency [1] | Potency [2] | Potency [3] | outcome [4] | Potency [5] | Potency [6] | Potency [7] | Potency [8] | Potency [9] | Potency [10] | Potency [11] | Potency [12] | Potency [18] | Potency [13] | Potency [15] | Potency [16] | Potency [20]

Cc1c(C)c2c(c(C)c1OC(=O)CCC(=O)OCCO)CC[C@@](C)(CCC[C@H](C)CCC[C@H](C)CCCC(C)C)O2
active: Potency [1] 26.6 µM
inactive: Potency [2] | Potency [3] | outcome [4] | Potency [5] | Potency [6] | Potency [7] | Potency [8] | Potency [9] | Potency [10] | Potency [11] | Potency [12] | Potency [13] | Potency [15] | Potency [17] | Potency [20]

CCOC(=O)c1ccc(I)cc1
inactive: Potency [1] | Potency [2] | Potency [3] | outcome [4] | Potency [5] | Potency [6] | Potency [7] | Potency [8] | Potency [9] | Potency [10] | Potency [12] | Potency [18] | Potency [13] | Potency [19] | Potency [14] | Potency [15] | Potency [17] | Potency [20]

CCCCOC(=O)C(C)CC (stereo not given)
inactive: Potency [1] | Potency [2] | Potency [3] | outcome [4] | Potency [5] | Potency [6] | Potency [7] | Potency [8] | Potency [9] | Potency [10] | Potency [11] | Potency [12] | Potency [18] | Potency [13] | Potency [19] | Potency [14] | Potency [15] | Potency [17] | Potency [20]

O=CN1CCOCC1
inactive: Potency [1] | Potency [2] | Potency [3] | outcome [4] | Potency [5] | Potency [6] | Potency [7] | Potency [8] | Potency [9] | Potency [10] | Potency [11] | Potency [13] | Potency [19] | Potency [14] | Potency [15] | Potency [17] | Potency [20]

CN=C(NC#N)NCCSCc1csc(N=C(N)N)n1
inactive: Potency [1] | Potency [2] | Potency [3] | outcome [4] | Potency [5] | Potency [6] | Potency [7] | Potency [8] | Potency [9] | Potency [10] | Potency [11] | Potency [12] | Potency [18] | Potency [13] | Potency [19] | Potency [14] | Potency [20]
active: Potency [17] 19.9 µM
